# Experimental data reported in ChEMBL document CHEMBL4513141, “CO-ADD screening of NIH (USA) - Clinical Collection” (2021).
# Entries with a potency or affinity are not part of this list.
# What was measured:
# Staphylococcus aureus = settings: Concentration 20 uM; ASSAY_TEST Inhibition of Bacterial Growth; detection method Absorption (OD600); MEDIA CAMHB; plate type 384well; NBS; CORNING #3640; time 18 hr
# Escherichia coli = settings: Concentration 20 uM; ASSAY_TEST Inhibition of Bacterial Growth; detection method Absorption (OD600); MEDIA CAMHB; plate type 384well; NBS; CORNING #3640; time 18 hr
SMILES,Inhibition (Staphylococcus aureus),Inhibition (Escherichia coli)
COC(=O)N1CCN(C(=O)Cc2ccc(Cl)c(Cl)c2)C(CN2CCCC2)C1.O=C(O)/C=C/C(=O)O (stereo not drawn),12.27%,2.23%
CC(C)[C@]12O[C@H]1[C@@H]1O[C@]13[C@]1(O[C@H]1C[C@H]1C4=C(CC[C@@]13C)C(=O)OC4)[C@@H]2O [TRIPTOLIDE],14.16%,-9.75%
CN1[C@@H]2CC[C@H]1C[C@@H](OC(=O)c1c[nH]c3ccccc13)C2.Cl,18.1%,-3.68%
c1ccc(Cn2ccnc2)cc1,13.36%,-1.92%
Cc1c(O)c(=O)ccn1C [DEFERIPRONE],9.56%,-6.38%
Cl.O.Oc1cc2c(cc1O)[C@H]1c3ccccc3CN[C@@H]1CC2,11.17%,6.66%
Cl.NCCc1ccc(O)c(O)c1 [DOPAMINE HYDROCHLORIDE],8.23%,-5.62%
O=C(O)CCCc1ccc(N(CCCl)CCCl)cc1 [CHLORAMBUCIL],7.69%,8.33%
CN(C)CCc1c[nH]c2ccc(Cn3cncn3)cc12.O=C(O)c1ccccc1 [RIZATRIPTAN BENZOATE],12.43%,-5.47%
O.O=P1(N(CCCl)CCCl)NCCCO1 (stereo not drawn) [CYCLOPHOSPHAMIDE],2.64%,1.99%
CC[C@@H]1/C=C/C=C/C[C@H](C)[C@@H](O)[C@](C)(O)C(=O)[C@H](C)[C@@H](O)[C@H](C)C(=O)[C@H](C)[C@@H](O)[C@H](C)/C=C/C(=O)O[C@H]2[C@@H](C)[C@@H](CC1)O[C@@]1(CC[C@@H](C)[C@@H](C[C@H](C)O)O1)[C@@H]2C,9.12%,0.23%
C=C(C)[C@@H]1[C@H]2OC(=O)[C@@H]1[C@]1(O)C[C@H]3O[C@]34C(=O)O[C@H]2[C@]14C.CC(C)(O)[C@@H]1[C@H]2OC(=O)[C@@H]1[C@]1(O)C[C@H]3O[C@]34C(=O)O[C@H]2[C@]14C,10.5%,5.19%
C#CCN(C)[C@H](C)Cc1ccccc1.Cl [SELEGILINE HYDROCHLORIDE],-22.3%,3.38%
C[N+]1(C)CCC(OC(=O)C(O)(c2ccccc2)C2CCCC2)C1.[Br-] (stereo not drawn) [GLYCOPYRRONIUM BROMIDE],11.8%,–
CCOC(=O)C1(c2ccccc2)CCN(CCC(C#N)(c2ccccc2)c2ccccc2)CC1.Cl [DIPHENOXYLATE HYDROCHLORIDE],14.18%,-7.43%
COc1cc(CNC(=O)CCCC/C=C\C(C)C)ccc1O [ZUCAPSAICIN],14.17%,0%
c1cncc([C@@H]2CCCN2)c1 [NORNICOTINE],12.8%,-3.23%
Cl.Cl.OCCN1CCN(CCCN2c3ccccc3Sc3ccc(C(F)(F)F)cc32)CC1 [FLUPHENAZINE HYDROCHLORIDE],12.42%,-6.08%
Nc1nc2ccc(Cl)cc2c2nc(-c3ccco3)nn12 [CGS-15943],11.02%,5.2%
Cl.NCC(O)c1ccc(O)c(O)c1 (stereo not drawn),10.44%,0.24%

SMILES,Inhibition (Staphylococcus aureus),Inhibition (Escherichia coli)
CC(=O)CC(c1ccccc1)c1c([O-])c2ccccc2oc1=O.[Na+] (stereo not drawn) [WARFARIN SODIUM],12.98%,-2.34%
CNC(=O)Oc1ccc2c(c1)[C@]1(C)CCN(C)C1N2C.CNC(=O)Oc1ccc2c(c1)[C@]1(C)CCN(C)C1N2C.O=S(=O)(O)O (stereo partly drawn),12.91%,-3.79%
CNCCC(Oc1ccc(C(F)(F)F)cc1)c1ccccc1.Cl (stereo not drawn) [FLUOXETINE HYDROCHLORIDE],15.46%,2.53%
C[C@]12CC[C@H]3[C@@H](CCC4=CC(=O)CC[C@@H]43)[C@@H]1CC[C@@H]2O [NANDROLONE],-0.13%,1.44%
CC(C)NCC(O)COc1cccc2[nH]ccc12 (stereo not drawn) [PINDOLOL],7.44%,5.35%
CC[C@@H](C(N)=O)N1CCCC1=O,18.53%,0.96%
O=C1CN=C(c2ccccc2)c2cc([N+](=O)[O-])ccc2N1 [NITRAZEPAM],7.65%,5.89%
COc1cc2c(cc1OC)[C@@]13CCN4CC5=CCO[C@H]6CC(=O)N2[C@H]1[C@H]6[C@H]5C[C@H]43 [BRUCINE],7.1%,-1.43%
Br.CN1[C@@H]2CC(OC(=O)[C@H](CO)c3ccccc3)C[C@H]1[C@@H]1O[C@@H]12.O.O.O (stereo partly drawn),15.22%,–
C[C@]12CC[C@H](O)CC1=CC[C@@H]1[C@@H]2CC[C@@]2(C)[C@H]1CC[C@]2(C)O [METHANDRIOL],0.46%,5.99%
CCOC(=O)c1cncn1[C@H](C)c1ccccc1 [ETOMIDATE],11.17%,2.26%
COc1ccc2[nH]cc(C3=CCNCC3)c2c1.COc1ccc2[nH]cc(C3=CCNCC3)c2c1.O=C(O)CCC(=O)O,16.86%,5.51%
CN1[C@@H](CC(=O)c2ccccc2)CCC[C@H]1C[C@H](O)c1ccccc1.Cl [LOBELINE HYDROCHLORIDE],13.97%,-0.94%
COc1ccc(CCN)cc1OC,8.89%,-3.33%
C[N+]1(C)CCCC(OC(=O)C(O)(c2ccccc2)c2ccccc2)C1.[Br-] (stereo not drawn) [MEPENZOLATE BROMIDE],1.79%,3.23%
Cl.Oc1ccc2c3c1OC1C(O)CC[C@@]4(O)[C@@H](C2)N(CC2CCC2)CC[C@]314 (stereo partly drawn),18.7%,-2.31%
Fc1ccc([C@@H]2CCNC[C@H]2COc2ccc3c(c2)OCO3)cc1.O=C(O)/C=C\C(=O)O,0.49%,6.75%
Cn1c(=O)c2nc[nH]c2n(C)c1=O.O [THEOPHYLLINE],-24.23%,7.82%
C[C@]12CCC(=O)C[C@@H]1CC[C@@H]1[C@@H]2CC[C@@]2(C)[C@H]1CC[C@]2(C)O [MESTANOLONE],-23.2%,5.51%
CN1C(=O)COc2c(C(=O)NC3CN4CCC3CC4)cc(Cl)cc21.Cl (stereo not drawn),14.32%,3.95%

SMILES,Inhibition (Staphylococcus aureus),Inhibition (Escherichia coli)
CC(=O)OC1C([N+]2(C)CCCCC2)C[C@H]2C3CC[C@H]4C[C@H](OC(C)=O)C([N+]5(C)CCCCC5)CC4(C)[C@H]3CCC12C.[Br-].[Br-] (stereo partly drawn),8.65%,6.22%
C[C@H](CCC(=O)O)[C@H]1CC[C@H]2[C@@H]3C(=O)C[C@@H]4CC(=O)CC[C@]4(C)[C@H]3CC(=O)[C@]12C [DEHYDROCHOLIC ACID],8.43%,9.29%
CN1[C@@H]2CC[C@H]1CC(OC(=O)C(CO)c1ccccc1)C2 (stereo partly drawn),1.53%,-5.78%
CCC1(c2ccc(N)cc2)CCC(=O)NC1=O (stereo not drawn) [AMINOGLUTETHIMIDE],-4.21%,2.02%
c1ccc2c(c1)Nc1ccccc1S2 [PHENOTHIAZINE],-22.92%,9.21%
CC(=O)OCC[N+](C)(C)C.[Cl-] [ACETYLCHOLINE CHLORIDE],11.31%,4.11%
Cl.O=C1CC2(CCCC2)CC(=O)N1CCCCN1CCN(c2ncccn2)CC1 [BUSPIRONE HYDROCHLORIDE],17.44%,4.5%
Br.Br.CN1CC[C@]2(c3cccc(O)c3)Cc3nc4ccccc4cc3C[C@H]2C1.O,5.38%,1.66%
COCCCOc1ccnc(C[S+]([O-])c2nc3ccccc3[nH]2)c1C (stereo not drawn) [RABEPRAZOLE],10.37%,7.16%
Cc1nnc2n1-c1ccc(Cl)cc1C(c1ccccc1)=NC2 [ALPRAZOLAM],16.72%,0.08%
COc1cc(N)c(Cl)cc1C(=O)NC1CN2CCC1CC2.Cl.O (stereo not drawn) [ZACOPRIDE HYDROCHLORIDE],-3.02%,7.58%
Cl.O[C@@H]1CCCC[C@H]1N1CCC(c2ccccc2)CC1,14.8%,1.48%
CN/C(=N\CCSCc1nc[nH]c1C)NC#N [CIMETIDINE],12.6%,-4.2%
Brc1c(NC2=NCCN2)ccc2nccnc12 [BRIMONIDINE],7.02%,-2.73%
CNS(=O)(=O)Cc1ccc2[nH]cc(CCN(C)C)c2c1.O=C(O)CCC(=O)O [SUMATRIPTAN SUCCINATE],12.49%,0.9%
CC(C)c1cccc(C(C)C)c1O [PROPOFOL],-2.39%,-13.59%
Cl.O.Oc1ccc2c3c1O[C@H]1c4[nH]c5ccccc5c4C[C@@]4(O)C(C2)N(CC2CC2)CC[C@]314,-20.11%,6.59%
C#C[C@]1(O)CC[C@H]2[C@@H]3CCC4=CC(=O)CC[C@@H]4[C@H]3CC[C@@]21C [NORETHINDRONE],-0.74%,4.04%
C#C[C@]1(OC(C)=O)CC[C@H]2[C@@H]3CCC4=CC(=O)CC[C@@H]4[C@H]3CC[C@@]21C [NORETHINDRONE ACETATE],11.13%,-1.23%
CS(=O)(=O)Nc1ccc(Cc2noc(-c3ccc4[nH]cc(CCN)c4c3)n2)cc1.O.O,12.02%,7.87%
